This passage reports outcome and AC50 results from PubChem BioAssay (EPA / NIEHS).

Results filed as inconclusive are left out. The source made the active and inactive calls. Rule for the calls, unless noted: active = hit-call score of the fitted dose curve at least 0.9, where 1 is the maximum; inactive = score below 0.9.

The nature of experiment [1]: ATG_CRE_CIS: Attagene CIS-FACTORIAL HepG2 Assay for human cAMP Responsive Element (CRE) binding protein 3 (AID 2282926). As to conditions: HepG2 CRE cis-reporter, Attagene multiplexed mRNA; actives raise or lower the signal. The gist of the method: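 HepG2 cells transiently transfected with a multiplexed reporter library (CRE-driven unit among them) were dosed for 24 h. Reporter mRNA was quantified by RT-PCR, fluorescent labelling, HpaI digestion and capillary electrophoresis, with bidirectional fitting against DMSO baseline.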

Experiment [2] concerns the target Aryl hydrocarbon receptor (Homo sapiens) (UniProt P35869). In words: ATG_Ahr_CIS: Attagene CIS-FACTORIAL HepG2 Assay for human Aryl Hydrocarbon Receptor (Ahr) (AID 2282930). Conditions: HepG2 AhR cis-factorial reporter transcription; actives raise or lower the signal. The method, boiled down:
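HepG2 cells transiently transfected with cis-element-driven multiplexed reporter transcription units; endogenous transcription factor activity measured as reporter mRNA 24 h after dosing. RT-PCR, 6-FAM labelling, HpaI digestion, capillary electrophoresis; bidirectional fitting versus DMSO baseline.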

A short description of experiment [3]: ATG_AP_1_CIS: Attagene CIS-FACTORIAL HepG2 Assay for human Activator Protein 1 (AP-1) (AID 2282931). As to conditions: HepG2 Attagene cis-factorial AP-1 reporter mRNA; actives raise or lower the signal. The method, boiled down: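 HepG2, transient cis-reporter transfection; 24 h; readout RT-PCR/CE fluorescence; DMSO baseline, gain and loss fitted.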
The nature of experiment [4]: ATG_BRE_CIS: Attagene CIS-FACTORIAL HepG2 Assay for human Bone Morphogenetic Protein (BMP) Response Element (BRE) (AID 2282933). As to conditions: HepG2 BMP response element reporter, Attagene transcription factor profiling; actives raise or lower the signal. The gist of the method: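 Multiplexed cis-reporter assay, HepG2, 24 h exposure. mRNA from reporter units quantified via RT-PCR/CE; DMSO baseline; bidirectional curve fit.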

Experiment [5] has as its target Hepatocyte nuclear factor 3-beta (Homo sapiens) (UniProt Q9Y261). In words: ATG_FoxA2_CIS: Attagene CIS-FACTORIAL HepG2 Assay for human Forkhead box A2 (FOXA2) (AID 2282942). Conditions: HepG2 cis-reporter transcription factor activity, 24 h; actives raise or lower the signal. The gist of the method: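 24 h dosing of HepG2 bearing cis-reporter constructs; mRNA readout by RT-PCR/CE fluorescence; bidirectional fit, DMSO baseline.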

Experiment [6] can be described thus: ATG_GATA_CIS: Attagene CIS-FACTORIAL HepG2 Assay for human GATA Binding Protein (AID 2282944). As to conditions: HepG2 GATA cis-element reporter, Attagene multiplex mRNA; actives raise or lower the signal. The gist of the method: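 After transfecting HepG2 cells with multiple cis-regulated reporter units, chemicals are dosed for 24 h; isolated RNA undergoes RT-PCR and fluorescent labeling before capillary electrophoresis, with activity expressed against DMSO.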

The target in experiment [7] is Hypoxia-inducible factor 1-alpha (Homo sapiens) (UniProt Q16665). In words: ATG_HIF1a_CIS: Attagene CIS-FACTORIAL HepG2 Assay for human Hypoxia Inducible Factor 1 (HIF1A) (AID 2282951). As to conditions: HepG2 Attagene cis-factorial HIF1a reporter transcription; actives raise or lower the signal. The method, boiled down: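 After 24 h chemical exposure of reporter-transfected HepG2 cells, reporter cDNA was PCR-amplified, labelled by 6-FAM primer extension (2 min 95 C, 20 s 68 C, 10 min 72 C), HpaI-cut (2 h, 37 C) and analysed by CE.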

Experiment [8] deals with Hepatocyte nuclear factor 6 (Homo sapiens) (UniProt Q9UBC0). In words: ATG_HNF6_CIS: Attagene CIS-FACTORIAL HepG2 Assay for human Hepatocyte Nuclear Factor 6 (HNF6) (AID 2282952). As to conditions: HepG2 Attagene cis-factorial HNF6 reporter transcription; actives raise or lower the signal. The gist of the method: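 HepG2 cells transiently transfected with cis-element-driven multiple reporter transcription units, dosed 24 h; reporter mRNA quantified by RT-PCR, FAM primer extension, HpaI digestion and capillary electrophoresis; bidirectional fit versus DMSO baseline.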

Experiment [9] concerns the target Heat shock factor protein 1 (Homo sapiens) (UniProt Q00613). In words: ATG_HSE_CIS: Attagene CIS-FACTORIAL HepG2 Assay for human Heat Shock Transcription Factor 1 (HSE) (AID 2282953). Conditions: HepG2 HSE cis-reporter, Attagene RNA transcription; actives raise or lower the signal. The method, boiled down: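 Endogenous transcription factor activity captured via cis-promoter reporter units transfected into HepG2; treatment lasted 24 h. Fluorescence intensity of reporter fragments analysed with bidirectional curve fitting, DMSO baseline.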

The target of experiment [10] is Paired box protein Pax-6 (Homo sapiens) (UniProt P26367). In words: ATG_Pax6_CIS: Attagene CIS-FACTORIAL HepG2 Assay for human Paired Box 6 (PAX6) (AID 2282956). Conditions: HepG2 CIS-FACTORIAL PAX6 reporter transcription, RNA readout; actives raise or lower the signal. The gist of the method: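 HepG2 cells transiently transfected with multiplexed cis-promoter reporter units (endogenous TF activity) were dosed for 24 h. Reporter mRNA was quantified by RT-PCR, 6-FAM labeling, HpaI digestion and capillary electrophoresis; bidirectional fitting versus DMSO baseline.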

A short description of experiment [11]: ATG_VDRE_CIS: Attagene CIS-FACTORIAL HepG2 Assay for human Vitamin D Receptor Element (VDRE) (AID 2282968). Conditions: HepG2 VDRE cis-reporter transcription, actives raise or lower the signal. The method, boiled down: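 HepG2 cells transiently transfected with cis-element reporter units, dosed 24 h; reporter mRNA measured by RT-PCR, 6-FAM labeling, HpaI digestion and capillary electrophoresis. Activity fitted bidirectionally against DMSO baseline.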

Experiment [12] is described as follows: ATG_NF_kB_CIS: Attagene CIS-FACTORIAL HepG2 Assay for human Nuclear Factor Kappa B (NF-kB) (AID 2282991). Conditions: HepG2 Attagene cis-factorial NF-kB reporter mRNA; actives raise or lower the signal. The gist of the method: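 Fluorescence of labelled RT-PCR products separated by capillary electrophoresis gives reporter mRNA levels from transfected HepG2 cells exposed 24 h; values are fitted in both directions relative to DMSO.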

The nature of experiment [13]: ATG_NRF2_ARE_CIS: Attagene CIS-FACTORIAL HepG2 Assay for human Nuclear Factor Erythroid 2 Related Factor 2 (NFR2) response to Antioxidant Response Elements (ARE) (AID 2282992). Conditions: HepG2 Attagene ARE/NRF2 reporter, transcription factor activity; actives raise or lower the signal. The method, boiled down: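 HepG2 cells transiently transfected with multiplexed cis-regulated reporter transcription units measure endogenous transcription factor activity. Reporter mRNA at 24 h is quantified by RT-PCR, fluorescent labelling and capillary electrophoresis, with bidirectional fitting relative to DMSO.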

In experiment [14] the target is Cellular tumor antigen p53 (Homo sapiens) (UniProt P04637). In words: ATG_p53_CIS: Attagene CIS-FACTORIAL HepG2 Assay for human p53 Transcription Factor (AID 2282994). As to conditions: HepG2 p53 cis-element reporter, Attagene mRNA; actives raise or lower the signal. The gist of the method:
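HepG2 cells transiently transfected with multiplexed cis-regulated reporter transcription units read endogenous TF activity. After 24 h compound exposure, reporter mRNA was quantified by RT-PCR, fluorescent labelling, HpaI digestion and capillary electrophoresis; bidirectional fits versus DMSO baseline.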

Experiment [15] is described as follows: ATG_XTT_Cytotoxicity: Cytotoxicity Assessment in the Attagene TRANS-FACTORIAL HepG2 Assay (AID 2283584; active = hit-call score of the fitted dose curve at least 0.9, where 1 is the maximum). The method, boiled down: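 HepG2 human liver cells, transiently transfected with multiple GAL4-UAS reporter units, were dosed and read at 24 h by XTT as cell number. Loss of signal was fitted relative to DMSO negative control baseline.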
Experiment [16] can be described thus: ATG_Ets_CIS: Attagene CIS-FACTORIAL HepG2 Assay for human Erythroblast Transformation Specific (ETS) (AID 2282941). Conditions: HepG2 ETS cis-reporter transcription, actives raise or lower the signal. The gist of the method: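 HepG2 cells transiently transfected with cis-promoter reporter transcription units were dosed for 24 h; reporter mRNA was measured by RT-PCR, 6-FAM primer extension, HpaI digestion and capillary electrophoresis, with bidirectional fitting against DMSO baseline.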

Experiment [17] in a line: ATG_FoxO_CIS: Attagene CIS-FACTORIAL HepG2 Assay for human Forkhead box O (FoxO) (AID 2282943). Conditions: HepG2 Attagene cis-reporter, FoxO element, mRNA; actives raise or lower the signal. The gist of the method: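 HepG2 cells transiently transfected with cis-promoter-driven multiple reporter transcription units; 24 h after chemical dosing, reporter mRNA quantified by RT-PCR, fluorescent primer extension, HpaI digestion and capillary electrophoresis. Bidirectional fitting versus DMSO baseline.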

A short description of experiment [18]: ATG_MRE_CIS: Attagene CIS-FACTORIAL HepG2 Assay for human Metal Responsive Element (MRE) (AID 2282954). Conditions: HepG2 MRE cis-reporter transcription, Attagene multiplex; actives raise or lower the signal. The method, boiled down:
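HepG2 cells transiently transfected with multiple cis-element reporter units measure endogenous MTF1-driven transcription. After 24 h compound exposure, reporter mRNA is quantified by RT-PCR with 6-FAM labelling, HpaI digestion and capillary electrophoresis; bidirectional fits versus DMSO.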

Experiment [19] in a line: ATG_SREBP_CIS: Attagene CIS-FACTORIAL HepG2 Assay for human Sterol Regulatory Element Binding (SREBP) (AID 2282962). Conditions: HepG2 Attagene cis-factorial SREBP reporter, mRNA; actives raise or lower the signal. The gist of the method: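 HepG2 cells transiently transfected with multiplexed cis-element reporter units report endogenous transcription factor activity. After 24 h of chemical exposure, reporter mRNA was quantified by RT-PCR, 6-FAM labelling, HpaI digestion and capillary electrophoresis; bidirectional fits used DMSO as baseline.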

The nature of experiment [20]: ATG_CMV_CIS: Attagene CIS-FACTORIAL HepG2 Assay for human CMV (Internal Marker) (AID 2282928).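 Note: endpoint acts as a background internal control marker rather than a target.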 As to conditions: HepG2 CMV promoter reporter, transcription factor profiling; actives raise or lower the signal. The gist of the method: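 HepG2 cells transiently transfected with multiple cis-regulated reporter units; 24 h compound exposure. Reporter mRNA quantified by RT-PCR, 6-FAM primer-extension labeling, HpaI digestion and capillary electrophoresis; bidirectional fitting against DMSO baseline.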

Chain of Hepatocyte nuclear factor 3-beta (Homo sapiens) (Q9Y261 whole entry, looked up): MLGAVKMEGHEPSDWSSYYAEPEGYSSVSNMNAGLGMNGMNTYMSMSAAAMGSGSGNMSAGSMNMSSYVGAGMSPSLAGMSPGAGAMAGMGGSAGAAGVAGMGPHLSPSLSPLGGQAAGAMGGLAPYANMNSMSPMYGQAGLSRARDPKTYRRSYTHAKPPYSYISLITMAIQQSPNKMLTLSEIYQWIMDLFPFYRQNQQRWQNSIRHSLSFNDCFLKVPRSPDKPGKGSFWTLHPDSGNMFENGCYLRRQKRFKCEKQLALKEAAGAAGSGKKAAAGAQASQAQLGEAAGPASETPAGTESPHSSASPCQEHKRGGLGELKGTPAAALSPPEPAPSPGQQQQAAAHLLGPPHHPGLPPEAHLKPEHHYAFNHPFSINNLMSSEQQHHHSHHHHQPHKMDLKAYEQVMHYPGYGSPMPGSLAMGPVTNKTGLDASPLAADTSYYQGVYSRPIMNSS
Chain of Hypoxia-inducible factor 1-alpha (Homo sapiens) (Q16665 whole entry, looked up): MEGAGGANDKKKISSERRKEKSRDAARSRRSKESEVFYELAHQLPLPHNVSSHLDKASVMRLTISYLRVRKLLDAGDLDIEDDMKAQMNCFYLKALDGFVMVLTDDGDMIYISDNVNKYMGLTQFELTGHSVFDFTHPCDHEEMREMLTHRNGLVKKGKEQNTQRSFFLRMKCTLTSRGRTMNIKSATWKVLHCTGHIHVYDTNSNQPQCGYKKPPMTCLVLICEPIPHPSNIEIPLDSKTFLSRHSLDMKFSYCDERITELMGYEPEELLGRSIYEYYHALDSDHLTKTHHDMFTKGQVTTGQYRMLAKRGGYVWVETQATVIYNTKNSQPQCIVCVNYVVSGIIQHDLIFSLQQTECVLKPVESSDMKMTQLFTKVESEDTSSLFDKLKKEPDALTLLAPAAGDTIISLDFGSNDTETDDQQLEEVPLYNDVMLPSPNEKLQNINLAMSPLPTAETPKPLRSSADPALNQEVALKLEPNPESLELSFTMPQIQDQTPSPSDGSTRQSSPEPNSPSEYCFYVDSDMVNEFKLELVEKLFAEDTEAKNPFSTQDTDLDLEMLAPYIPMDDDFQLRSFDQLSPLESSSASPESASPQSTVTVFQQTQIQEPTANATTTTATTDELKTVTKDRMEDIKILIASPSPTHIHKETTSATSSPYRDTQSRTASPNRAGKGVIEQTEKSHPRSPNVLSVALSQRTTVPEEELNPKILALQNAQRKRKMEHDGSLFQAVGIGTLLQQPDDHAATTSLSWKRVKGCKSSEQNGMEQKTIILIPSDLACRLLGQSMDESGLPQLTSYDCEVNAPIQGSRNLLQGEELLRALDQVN
Chain of Cellular tumor antigen p53 (Homo sapiens) (P04637 whole entry, looked up): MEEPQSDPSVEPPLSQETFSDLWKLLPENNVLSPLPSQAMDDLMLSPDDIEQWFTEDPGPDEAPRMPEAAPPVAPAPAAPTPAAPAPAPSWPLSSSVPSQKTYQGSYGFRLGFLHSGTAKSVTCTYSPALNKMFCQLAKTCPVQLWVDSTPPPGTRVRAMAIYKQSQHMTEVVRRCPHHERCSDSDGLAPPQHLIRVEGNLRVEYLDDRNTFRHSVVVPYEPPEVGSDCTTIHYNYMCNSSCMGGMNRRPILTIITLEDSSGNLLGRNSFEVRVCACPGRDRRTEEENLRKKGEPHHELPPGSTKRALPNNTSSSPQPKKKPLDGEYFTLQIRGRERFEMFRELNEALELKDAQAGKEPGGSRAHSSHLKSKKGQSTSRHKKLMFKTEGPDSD
Chain of Hepatocyte nuclear factor 6 (Homo sapiens) (Q9UBC0 whole entry, looked up): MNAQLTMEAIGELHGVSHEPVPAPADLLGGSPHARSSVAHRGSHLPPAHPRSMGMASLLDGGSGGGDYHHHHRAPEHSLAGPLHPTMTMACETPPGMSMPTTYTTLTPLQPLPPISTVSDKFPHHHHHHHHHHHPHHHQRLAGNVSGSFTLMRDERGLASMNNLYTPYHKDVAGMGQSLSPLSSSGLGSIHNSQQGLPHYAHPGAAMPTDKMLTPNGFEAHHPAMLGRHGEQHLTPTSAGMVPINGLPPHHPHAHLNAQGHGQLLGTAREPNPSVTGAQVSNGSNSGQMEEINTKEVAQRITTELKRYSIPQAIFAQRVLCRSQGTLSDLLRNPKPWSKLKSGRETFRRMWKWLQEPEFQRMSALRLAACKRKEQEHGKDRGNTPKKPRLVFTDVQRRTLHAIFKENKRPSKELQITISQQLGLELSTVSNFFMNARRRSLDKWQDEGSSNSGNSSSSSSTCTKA
Chain of Heat shock factor protein 1 (Homo sapiens) (Q00613 whole entry, looked up, the tested form may be a part): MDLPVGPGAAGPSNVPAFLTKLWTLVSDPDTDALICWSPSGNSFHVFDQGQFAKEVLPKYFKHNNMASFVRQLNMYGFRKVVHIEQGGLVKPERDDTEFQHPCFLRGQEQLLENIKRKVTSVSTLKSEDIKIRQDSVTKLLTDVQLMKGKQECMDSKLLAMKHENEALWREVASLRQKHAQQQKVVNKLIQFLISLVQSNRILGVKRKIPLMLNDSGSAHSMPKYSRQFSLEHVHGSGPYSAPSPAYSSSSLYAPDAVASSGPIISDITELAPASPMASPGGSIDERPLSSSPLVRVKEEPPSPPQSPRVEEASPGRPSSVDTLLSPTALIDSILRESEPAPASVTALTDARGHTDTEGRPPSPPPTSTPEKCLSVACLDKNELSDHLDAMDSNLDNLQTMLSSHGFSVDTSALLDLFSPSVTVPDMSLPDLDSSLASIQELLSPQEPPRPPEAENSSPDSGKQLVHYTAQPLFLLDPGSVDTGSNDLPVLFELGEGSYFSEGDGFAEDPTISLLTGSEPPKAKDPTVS
Chain of Paired box protein Pax-6 (Homo sapiens) (P26367 whole entry, looked up): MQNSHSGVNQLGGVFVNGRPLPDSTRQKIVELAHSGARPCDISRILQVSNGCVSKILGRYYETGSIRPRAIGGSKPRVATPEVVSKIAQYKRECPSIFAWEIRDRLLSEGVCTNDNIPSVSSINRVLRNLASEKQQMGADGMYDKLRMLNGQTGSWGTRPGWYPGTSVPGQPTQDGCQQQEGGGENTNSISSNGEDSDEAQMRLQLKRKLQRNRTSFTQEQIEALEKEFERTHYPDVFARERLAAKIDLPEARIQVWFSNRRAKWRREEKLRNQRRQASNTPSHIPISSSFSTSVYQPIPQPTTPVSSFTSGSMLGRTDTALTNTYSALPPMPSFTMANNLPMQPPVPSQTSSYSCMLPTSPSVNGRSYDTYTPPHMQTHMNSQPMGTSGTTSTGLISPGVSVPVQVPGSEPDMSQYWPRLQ
Chain of Aryl hydrocarbon receptor (Homo sapiens) (P35869 whole entry, looked up): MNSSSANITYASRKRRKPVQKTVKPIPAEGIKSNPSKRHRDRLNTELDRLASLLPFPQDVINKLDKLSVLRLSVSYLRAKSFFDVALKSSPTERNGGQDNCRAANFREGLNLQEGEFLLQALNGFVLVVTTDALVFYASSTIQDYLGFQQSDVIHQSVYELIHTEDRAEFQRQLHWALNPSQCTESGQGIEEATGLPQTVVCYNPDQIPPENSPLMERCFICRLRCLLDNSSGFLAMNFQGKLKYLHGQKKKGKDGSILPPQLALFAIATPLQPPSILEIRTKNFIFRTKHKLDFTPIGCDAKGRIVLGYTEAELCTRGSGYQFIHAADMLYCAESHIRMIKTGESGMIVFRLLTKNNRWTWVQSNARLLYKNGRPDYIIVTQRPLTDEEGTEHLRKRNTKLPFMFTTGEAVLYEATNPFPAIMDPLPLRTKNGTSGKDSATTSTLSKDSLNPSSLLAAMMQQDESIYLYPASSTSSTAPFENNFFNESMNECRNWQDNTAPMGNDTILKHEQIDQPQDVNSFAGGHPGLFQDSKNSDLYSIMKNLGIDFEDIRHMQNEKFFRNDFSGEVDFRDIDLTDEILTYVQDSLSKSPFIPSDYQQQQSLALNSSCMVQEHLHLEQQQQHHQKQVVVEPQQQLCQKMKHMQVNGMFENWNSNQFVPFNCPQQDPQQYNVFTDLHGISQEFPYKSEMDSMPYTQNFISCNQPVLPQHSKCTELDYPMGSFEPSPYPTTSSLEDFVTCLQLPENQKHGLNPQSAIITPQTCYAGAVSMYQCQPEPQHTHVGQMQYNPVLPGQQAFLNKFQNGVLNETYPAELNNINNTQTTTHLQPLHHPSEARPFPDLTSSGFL

With `CNC(=N[N+](=O)[O-])NCC1CCOC1` (stereo unspecified), the call in [1], in experiment [2], in [3], in [4], in [5] and in experiment [6] was inactive. Further, the compound was classed as inactive in [7], in experiment [8], in experiment [9], in experiment [10], in experiment [11] and in experiment [12]. The call in experiment [13], in [14] and in experiment [15] was inactive.
Regarding `CC(C)(O)C#N`, the compound was classed as inactive in experiment [1], in experiment [2], in experiment [16], in experiment [5], in experiment [17] and in [6]. Further, the call in experiment [7], in experiment [8], in experiment [9], in [11], in experiment [13] and in [14] was inactive. Also, in experiment [15], the call was inactive.
With `COc1ncc(F)c2nc(S(=O)(=O)Nc3c(F)cccc3F)nn12`, the outcome in experiment [1], in experiment [2], in [3], in experiment [4], in experiment [16] and in experiment [17] was inactive. Also, the outcome in experiment [6], in experiment [7], in [8], in experiment [9], in experiment [18] and in experiment [19] was inactive. Moreover, the compound was called inactive in experiment [12], in experiment [13] and in experiment [15].
Regarding `N#CC(c1ccccc1)c1ccccc1`, the result in experiment [1], in [20], in [16], in experiment [5], in experiment [17] and in experiment [6] was inactive. Further, the compound was classed as inactive in [7], in [8], in experiment [9], in experiment [18], in experiment [10] and in [19]. Also, in experiment [14], the compound was classed as inactive. The half-maximal activity concentration (AC50) in experiment [11] is 30.3 µM (active); in [13] it was 77.9 µM (active).
Take `CC(O)CN(CC(C)O)CC(C)O` (stereo unspecified): the call in experiment [1], in [20], in experiment [3], in [16], in experiment [5] and in experiment [17] was inactive. Besides, the outcome in experiment [7], in [8], in experiment [9], in [10], in [19] and in [13] was inactive. Besides, in [14], the call was inactive.

Broadly, the AC50 is the midpoint of the concentration-response curve, whichever way the signal moves.
